# Measurements reported in PubChem BioAssay AID504850 (National Center for Advancing Translational Sciences (NCATS), 2011).
# Out of some 2,300 compounds screened, about 1,200 (52%) were called active. Another 34% or so got no clear call; they are omitted. Calls follow the shape of the dose curve; as a rule, active = well fitted inhibition curve with a large enough effect; inconclusive = small, poorly fitted or top-dose-only effect, or effect the other way; inactive = no such curve, though single readings can be large or run the other way. The set was probably picked from earlier hits. The list shows a part of the results.
# Test: Confirmation screen for delayed death inhibitors of the malarial parasite plastid, 48 hour incubation; also: nearly all actives have a fitted effect of over 65% in size
# Conditions: P. falciparum-infected erythrocytes, luciferase growth; series mostly up to 28.7 µM
# Outline: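 Single-generation (48 h, 37 C) exposure of integrated firefly luciferase-reporter P. falciparum in red cells, 0.1% parasitemia at 2% hematocrit, Albumax-supplemented RPMI. Falling luciferase signal marks parasite growth inhibition.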
# Potency is read from the fitted curve at half-maximal effect.
row,Compound,Potency
1,CCC1S/C(=N/N=C/c2ccco2)N(Cc2ccccc2C)C1=O (stereo not given),11.2 µM (active)
2,O=C(O)c1cc(-c2ccc3ccccc3c2)nc2ccc(F)cc12,inactive
3,COc1cc2c(O)c3c(c(-c4ccc5c(c4)OCO5)c2cc1OC)C(=O)OC3,10 µM (active)
4,COc1ccc(-c2cc(-c3ccccc3)nc(SCC(=O)Nc3nccs3)c2C#N)cc1,2.24 µM (active)
5,COc1ccc(C)cc1NC(=O)C(Sc1nnc(Nc2cc(C)ccc2OC)s1)c1ccccc1 (stereo not given),14.1 µM (active)
6,CCCCN(C)C(=O)C1CCC(CNS(=O)(=O)c2ccc3c(c2)CC(C)N3C(=O)C2CC2)CC1 (stereo not given),12.6 µM (active)
7,CS(=O)(=O)Nc1ccc(C2=NN(C(=O)c3ccco3)C(c3ccc(F)cc3)C2)cc1 (stereo not given),12.6 µM (active)
8,Brc1ccc(/C=N/Nc2ncnc3c2cnn3Cc2ccccc2)cc1,3.98 µM (active)
9,CCOc1ccc(C2c3[nH]c4ccccc4c3CCN2Cc2cccn2-c2ncccn2)cc1 (stereo not given),12.6 µM (active)
10,CC(C)Oc1ccccc1-c1cc(C(=O)N/N=C/c2cccnc2)c2ccccc2n1,11.2 µM (active)
11,CCOc1ccc2c(c1)C(c1ccccc1)=NNC(c1ccccc1)=N2,12.6 µM (active)
12,COc1ccc(NS(=O)(=O)c2cc(OCC(N)=O)c(C)cc2Cl)cc1,7.08 µM (active)
13,CCOc1ccc(N(C)C(=O)CCc2nnc3ccc(N4CCCCC4)nn23)cc1,11.2 µM (active)
14,Cc1nnnn1/C(=C\c1ccccc1)C(=O)OCC(=O)N1CC2(C)CC1CC(C)(C)C2 (stereo not given),12.6 µM (active)
15,COc1ccccc1-c1cc(C(=O)N/N=C/c2ccc(C)s2)c2ccccc2n1,5.62 µM (active)
16,CN(c1ccccc1)S(=O)(=O)c1cc(C(=O)N2CCN(c3ncccn3)CC2)ccc1Cl,11.2 µM (active)
17,Cn1c(CCN2CCCC2)nc2cc(NS(=O)(=O)c3ccc(Cl)cc3)ccc21,11.2 µM (active)
18,O=C(CSc1nc(-c2ccccc2)cs1)Nc1cccc([N+](=O)[O-])c1,inactive
19,O=C(COC(=O)c1c2c(nc3ccccc13)CCN(Cc1ccccc1)C2)Nc1c(F)cccc1F,6.31 µM (active)
20,O=C(c1ccc(Cl)cc1)C(Cn1cncn1)C(Sc1ccccc1)c1ccccc1 (stereo not given),14.1 µM (active)

row,Compound,Potency
1,COc1cccc(NC(=O)c2ccc(CN3CCN(c4ccccc4)CC3)cc2)c1,15.8 µM (active)
2,Cc1ccc(N2C(=O)N3[C@H](c4ccc(F)cc4)[C@@H]4C(=O)N(C5CCCCC5)C(=O)[C@@H]4[C@]3(Cc3ccccc3)C2=O)cc1,5.62 µM (active)
3,CCCCN(CCCC)CCC(O)c1cc2c(Cl)cc(Cl)cc2c2cc(C(F)(F)F)ccc12 (stereo not given),0.0316 µM (active)
4,O=C(NCc1ccccc1)C1=C[C@@H](c2coc3ccccc3c2=O)C[C@@H](OCc2ccc(CO)cc2)O1,10 µM (active)
5,CCCCCCCNC(=O)C1(CC2CC(c3ccc(Cl)cc3)=NO2)CCN(C(=O)C2CCCC2)CC1 (stereo not given),14.1 µM (active)
6,Cc1ccc(NC(=O)/C(=C\c2ccc([N+](=O)[O-])cc2)NC(=O)c2ccccc2)cc1,10 µM (active)
7,CC(C)(C)c1cc(C(=O)NNc2cccc(Cl)c2)n(Cc2ccccc2)n1,12.6 µM (active)
8,COc1ccc(CCNS(=O)(=O)c2ccc(Br)s2)cc1,inactive
9,CN(C)S(=O)(=O)c1cc(NC(=O)c2cc(=O)c3ccccc3o2)ccc1Cl,11.2 µM (active)
10,O=C(C#Cc1ccccc1)Nc1cccc(F)c1,7.94 µM (active)
11,O=C(Nc1ccccc1C(F)(F)F)N1CCN(c2ccc3nnc(-c4ccc(F)cc4)n3n2)CC1,7.08 µM (active)
12,CCOC(=O)C(=Cc1ccc(-n2cncn2)cc1)C(=O)OCC,15.8 µM (active)
13,O=C(Nc1ccc(N2CCN(C(=O)c3cccs3)CC2)cc1)c1ccc([N+](=O)[O-])o1,3.55 µM (active)
14,Nc1nnnn1/N=C/C(Br)=C/c1ccccc1,12.6 µM (active)
15,COc1ccc(-n2c(=O)/c(=C\c3cccs3)s/c2=C(/C#N)C(=O)N2CCN(C)CC2)cc1,inactive
16,Cn1c(=O)c2c([nH]c(=O)n2C)n(C)c1=O,inactive
17,O=C(NCc1ccc(F)cc1)C1CCN(S(=O)(=O)c2ccc(Br)s2)CC1,12.6 µM (active)
18,CC(=O)N1CN(C2CCCC2)Cc2c1sc1c2CCCC1,14.1 µM (active)
19,CCC(C)[C@H](NC(=O)NCCCOC(C)C)C(=O)OC (stereo not given in full),inactive
20,COc1ccc(-c2c(-c3cc(OC)cc(OC)c3)n(C)c3ccc(-c4ccc5[nH]ccc5c4)cc23)cc1,8.91 µM (active)

row,Compound,Potency
1,CN(C)c1ccc(O)c2c1CC1CC3[C@@H](N(C)C)C(=O)C(C(N)=O)=C(O)[C@]3(O)C(=O)C1=C2O (stereo not given in full),2.24 µM (active)
2,CCCc1cc(NCc2ccccn2)n2nc(C)c(-c3ccccc3)c2n1,5.62 µM (active)
3,COc1ccc(CNS(=O)(=O)c2ccc3c(c2)N(C(C)=O)CC(C)S3)cc1 (stereo not given),12.6 µM (active)
4,Cn1cnc([N+](=O)[O-])c1Sc1ccc(Br)cc1,inactive
5,CCC(C)NC(=O)c1cc(Cl)c(NC(=O)C2=C(C)OCCS2)cc1OC (stereo not given),11.2 µM (active)
6,C=CCSC(=C(C#N)C#N)c1cc2c([nH]1)CCCC2,7.08 µM (active)
7,CCNc1ccc(Br)cc(C(=O)/C=C/c2c(Cl)cccc2Cl)c1=O,10 µM (active)
8,COc1cc2c(cc1OC)CN(C(=O)c1cccc(S(=O)(=O)N3CCc4ccccc43)c1)CC2,11.2 µM (active)
9,COc1cccc(C(=O)N/N=C(\C)CC(=O)Nc2ccc(N(C)C)cc2)c1,inactive
10,CN(CCC#N)C(=O)COC(=O)c1ccc2[nH]c3c(c2c1)CCCC3,inactive
11,Cc1ccc(CN(Cc2ccccn2)C(=O)Nc2ccc(C)c(C)c2)cc1,14.1 µM (active)
12,O=C(C[C@@H]1C/C=C\CC[C@@H](Cc2ccc(F)cc2)C(=O)OC[C@@H]2CCCN2C1=O)NCCO,12.6 µM (active)
13,COc1ccccc1NC(=O)Cn1cnc2sc(C(=O)Nc3ccc(OC)c(OC)c3)c(C)c2c1=O,12.6 µM (active)
14,O=C(Nn1c(-c2ccccc2)nc2ccccc2c1=O)c1ccco1,inactive
15,S=c1[nH]nc(COc2ccccc2)n1/N=C/C(Cl)=C/c1ccccc1,14.1 µM (active)
16,COc1ccccc1NC(=S)NCc1cccs1,inactive
17,CCC1CCCCN1CCCNC(=O)CNC(=O)c1nn(-c2ccc(OC)c(Cl)c2)c(=O)c2ccccc12 (stereo not given),11.2 µM (active)
18,CC(=O)/C=C/c1ccccc1Oc1c(F)c(F)nc(F)c1F,10 µM (active)
19,Cc1cc2[nH]c(=O)c(=O)[nH]c2cc1S(=O)(=O)NC1CCCCC1C (stereo not given),inactive
20,O=C(COc1cccc2ccccc12)Nc1ccc(Cl)cc1C(=O)O,inactive
